“And” between values parts separate entries of the source, which are not always exact repeats. Equal values may be shown once. Results filed as inconclusive are left out. Where a structure was tested more than once in an assay, its records may differ in their call. The source made the active and inactive calls. How the source made its calls, unless noted: active means hit-call score of the fitted dose curve at least 0.9, where 1 is the maximum; inconclusive means response in the unintended direction; inactive means score below 0.9.

This passage reports AC50 and outcome results from PubChem BioAssay (EPA / NIEHS).

In experiment [1] the target is zebrafish Estrogen Receptor (ER1), esr1 (gene 259252) (UniProt P57717). The experiment in a line: ATG_zfER1_XSP2: Attagene TRANS-FACTORIAL Multi-Species (XSP2) HepG2 Assay for zebrafish Estrogen Receptor (ER1) (AID 2283816). In a few lines:
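HepG2 cells transiently transfected with a GAL4-UAS reporter and a chimeric zebrafish ER1-Gal4 construct, dosed 24 h. Reporter mRNA quantified by RT-PCR, labelling, HpaI digestion and capillary electrophoresis, relative to DMSO.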

Experiment [2] concerns the target chicken Estrogen Receptor (ERa), ESR1 (gene 396099) (UniProt P06212). The experiment in a line: ATG_chERa_XSP2: Attagene TRANS-FACTORIAL Multi-Species (XSP2) HepG2 Assay for chicken Estrogen Receptor (ERa) (AID 2283817).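 Further: actives raise reporter signal above DMSO so AC50 reflects ER activation.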 An outline of the steps: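 HepG2 cells transiently transfected with multiplexed GAL4-UAS reporter units expressing chimeric chicken ERa-Gal4; 24 h compound exposure. Reporter mRNA measured by RT-PCR with 6-FAM labelling, HpaI digestion and capillary electrophoresis; gain-of-signal fitted versus DMSO.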

Experiment [3] deals with zebrafish Estrogen Receptor (ER2a), gene 317734. The experiment in a line: ATG_zfER2a_XSP2: Attagene TRANS-FACTORIAL Multi-Species (XSP2) HepG2 Assay for zebrafish Estrogen Receptor (ER2a) (AID 2283818).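 Further: hits raise reporter mRNA so AC50 reflects activation of zebrafish ER2a.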 An outline of the steps:
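HepG2 cells transiently transfected with GAL4-UAS reporter units and chimeric zebrafish ER2a-Gal4, exposed 24 h; medium contains 3 nM 6-alpha-fluorotestosterone and 1.5 nM norgestrel. Reporter mRNA quantified by RT-PCR, HpaI digestion, capillary electrophoresis; gain versus DMSO.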

Experiment [4] concerns zebrafish Estrogen Receptor (ER2b), gene 317733. The experiment in a line: ATG_zfER2b_XSP2: Attagene TRANS-FACTORIAL Multi-Species (XSP2) HepG2 Assay for zebrafish Estrogen Receptor (ER2b) (AID 2283823).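 Further: fitted upward as reporter gain over DMSO so potency reflects activation.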 An outline of the steps: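 Cells used were HepG2, transiently transfected with chimeric nuclear receptor-Gal4 reporter units. After 24 h of chemical treatment, reporter transcripts were amplified by RT-PCR, labelled and sized by capillary electrophoresis, with induction analysed relative to DMSO.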

The test system of experiment [5] is frog Estrogen Receptor (ER2), gene 100174814. The experiment in a line: ATG_frER2_XSP2: Attagene TRANS-FACTORIAL Multi-Species (XSP2) HepG2 Assay for frog Estrogen Receptor (ER2) (AID 2283828). An outline of the steps: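 Human liver HepG2, transient MRTU transfection (TRANS format, exogenous NR–Gal4). 24 h cpd exposure. Total RNA → RT → PCR → FAM label → HpaI cut → CE. Positive direction vs DMSO.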

For experiment [6], the target named is Peroxisome proliferator-activated receptor gamma (Homo sapiens) (UniProt P37231). The experiment in a line: ATG_hPPARg_XSP2: Attagene TRANS-FACTORIAL Multi-Species (XSP2) HepG2 Assay for human Peroxisome Proliferator-activated Receptor gamma (PPARg) (AID 2283829).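 Further: actives raise reporter mRNA above DMSO so AC50 reflects PPARg activation.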 An outline of the steps:
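After transfecting HepG2 with GAL4-UAS reporter constructs, cells are dosed for 24 h; total RNA is reverse-transcribed, PCR-amplified, FAM-labeled, HpaI-digested and resolved by capillary electrophoresis. Activity is measured as mRNA induction relative to DMSO.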

Experiment [7] deals with mouse Peroxisome Proliferator-activated Receptor gamma (PPARg), Pparg (gene 19016) (UniProt P37238). The experiment in a line: ATG_mPPARg_XSP2: Attagene TRANS-FACTORIAL Multi-Species (XSP2) HepG2 Assay for mouse Peroxisome Proliferator-activated Receptor gamma (PPARg) (AID 2283830).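 Further: hits are gains in reporter mRNA above DMSO so AC50 marks activation.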 In a few lines:
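HepG2 cells transiently transfected with GAL4-UAS reporter units for chimeric NR-Gal4 proteins including mouse PPARg, exposed 24 h; medium contained 3 nM 6-alpha-fluorotestosterone and 1.5 nM norgestrel. Reporter mRNA quantified by RT-PCR, HpaI digestion and capillary electrophoresis, vs DMSO.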

Experiment [8] has as its target zebrafish Thyroid Hormone Receptor alpha (TRa), thraa (gene 30670) (UniProt Q98867). The experiment in a line: ATG_zfTRa_XSP2: Attagene TRANS-FACTORIAL Multi-Species (XSP1) HepG2 Assay for zebrafish Thyroid Hormone Receptor alpha (TRa) (AID 2283832).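 Further: actives raise zebrafish TRa-Gal4 reporter transcript above DMSO baseline.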 In a few lines:
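Transient transfection of human HepG2 with GAL4-UAS reporter units, then 24 h chemical treatment. RNA isolated, reverse-transcribed, PCR-amplified, FAM-labelled, HpaI-digested and run on capillary electrophoresis. Gain-of-signal relative to DMSO.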

Experiment [9] has as its system zebrafish Peroxisome Proliferator-activated Receptor gamma (PPARg), gene 557037. The experiment in a line: ATG_zfPPARg_XSP2: Attagene TRANS-FACTORIAL Multi-Species (XSP2) HepG2 Assay for zebrafish Peroxisome Proliferator-activated Receptor gamma (PPARg) (AID 2283833).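 Further: actives increase reporter signal over DMSO so AC50 reflects activation.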 In a few lines:
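Multi-species TRANS format in HepG2, 24 h dosing; medium also contained 3 nM 6-alpha-fluorotestosterone and 1.5 nM norgestrel to stimulate androgen receptor. Zebrafish PPARg-GAL4 induced reporter mRNA was measured by RT-PCR/capillary electrophoresis.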

For experiment [10], the system named is turtle Thyroid Hormone Receptor, alpha (TRa), gene 101949057. The experiment in a line: ATG_trTRa_XSP2: Attagene TRANS-FACTORIAL Multi-Species (XSP1) HepG2 Assay for turtle Thyroid Hormone Receptor, alpha (TRa) (AID 2283834).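 Further: hits raise reporter mRNA over the DMSO baseline so AC50 marks activators.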 In a few lines:
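Transfection of HepG2 with multiple reporter transcription units, then chemical dosing for 24 h. Total RNA was reverse-transcribed, reporter sequences PCR-amplified and FAM-labelled, then sized by capillary electrophoresis. DMSO served as baseline.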

The nature of experiment [11]: ATG_M_61_XSP2: Attagene TRANS-FACTORIAL Multi-Species (XSP2) HepG2 Assay for M61 Transcription Factor (Internal Marker) (AID 2283835; active means hit-call score of the fitted dose curve at least 0.9, where 1 is the maximum; inactive means score below 0.9;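 further: active means a rise in signal above the DMSO baseline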). An outline of the steps: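 HepG2 cells transiently transfected with multiple GAL4-UAS reporter units; 3 nM 6-alpha-fluorotestosterone and 1.5 nM norgestrel present to stimulate androgen receptor. After 24 h compound exposure, reporter mRNA measured by RT-PCR and capillary electrophoresis fluorescence, gain-of-signal versus DMSO baseline.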

In experiment [12] the target is zebrafish Thyroid Hormone Receptor beta (TRb), thrb (gene 30607) (UniProt Q9PVE4). The experiment in a line: ATG_zfTRb_XSP2: Attagene TRANS-FACTORIAL Multi-Species (XSP1) HepG2 Assay for zebrafish Thyroid Hormone Receptor beta (TRb) (AID 2283836). An outline of the steps:
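Human liver HepG2, transient MRTU transfection (NR-Gal4 chimeras, GAL4-UAS reporters); 24 h compound exposure; total RNA → oligo(dT) RT → PCR → 6-FAM label → HpaI cut → CE fluorescence. DMSO = negative control/baseline.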

Experiment [13] has as its target GAL4 Transcription Factor (Internal Marker), GAL4 (gene 855828) (UniProt P04386). The experiment in a line: ATG_GAL4_XSP2: Attagene TRANS-FACTORIAL Multi-Species (XSP2) HepG2 Assay for GAL4 Transcription Factor (Internal Marker) (AID 2283814).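 Further: GAL4 reporter mRNA background control in MRTU transfected cells not a receptor target.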 An outline of the steps: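 HepG2 cells transiently transfected with GAL4-UAS reporter units, stimulated with 3 nM 6-alpha-fluorotestosterone plus 1.5 nM norgestrel, dosed 24 h. Reporter mRNA by RT-PCR/capillary electrophoresis; gain-of-signal fit versus DMSO, background control.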

The subject of experiment [14] is turtle Androgen Receptor (AR), gene 101947425. The experiment in a line: ATG_trAR_XSP2: Attagene TRANS-FACTORIAL Multi-Species (XSP2) HepG2 Assay for turtle Androgen Receptor (AR) (AID 2283815). An outline of the steps: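 HepG2 cells transiently transfected with GAL4-UAS reporter units for chimeric NR-Gal4 receptors; 24 h dosing in presence of 3 nM 6-alpha-fluorotestosterone and 1.5 nM norgestrel. Reporter mRNA by RT-PCR and capillary electrophoresis, gain of signal versus DMSO.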

Experiment [15] has as its system frog Androgen Receptor (AR), gene 399456. The experiment in a line: ATG_frAR_XSP2: Attagene TRANS-FACTORIAL Multi-Species (XSP2) HepG2 Assay for frog Androgen Receptor (AR) (AID 2283824).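 Further: actives raise reporter signal above DMSO so AC50 reflects agonist-like induction.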 In a few lines: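 HepG2 cells transiently transfected with GAL4-UAS reporter units and frog (Xenopus laevis) AR-Gal4 chimera; reporter mRNA measured 24 h after dosing by RT-PCR and capillary electrophoresis. Gain of signal fitted relative to DMSO baseline.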

The test system of experiment [16] is zebrafish Androgen Receptor (AR), gene 100005148. The experiment in a line: ATG_zfAR_XSP2: Attagene TRANS-FACTORIAL Multi-Species (XSP2) HepG2 Assay for zebrafish Androgen Receptor (AR) (AID 2283825).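 Further: hits raise reporter mRNA above DMSO so AC50 reflects agonist-type gain.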 An outline of the steps:
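Zebrafish AR–GAL4 chimera transiently expressed with GAL4-UAS reporter in HepG2 cells, co-stimulated with 3 nM 6-alpha-fluorotestosterone and 1.5 nM norgestrel; 24 h dosing, reporter mRNA read by RT-PCR/capillary electrophoresis versus DMSO.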

Experiment [17] concerns the target Estrogen receptor (Homo sapiens) (UniProt P03372). The experiment in a line: ATG_hERa_XSP2: Attagene TRANS-FACTORIAL Multi-Species (XSP2) HepG2 Assay for human Estrogen Receptor (ERa) (AID 2283827). In a few lines: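 HepG2 cells transiently transfected with multiplexed GAL4-UAS reporters driven by chimeric receptor-Gal4 proteins, dosed 24 h with 3 nM 6-alpha-fluorotestosterone and 1.5 nM norgestrel present. Reporter mRNA by RT-PCR and capillary electrophoresis; gain-of-signal fit versus DMSO.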

Estrogen receptor (Homo sapiens), sequence (P03372 whole entry, looked up, the tested form may be a part): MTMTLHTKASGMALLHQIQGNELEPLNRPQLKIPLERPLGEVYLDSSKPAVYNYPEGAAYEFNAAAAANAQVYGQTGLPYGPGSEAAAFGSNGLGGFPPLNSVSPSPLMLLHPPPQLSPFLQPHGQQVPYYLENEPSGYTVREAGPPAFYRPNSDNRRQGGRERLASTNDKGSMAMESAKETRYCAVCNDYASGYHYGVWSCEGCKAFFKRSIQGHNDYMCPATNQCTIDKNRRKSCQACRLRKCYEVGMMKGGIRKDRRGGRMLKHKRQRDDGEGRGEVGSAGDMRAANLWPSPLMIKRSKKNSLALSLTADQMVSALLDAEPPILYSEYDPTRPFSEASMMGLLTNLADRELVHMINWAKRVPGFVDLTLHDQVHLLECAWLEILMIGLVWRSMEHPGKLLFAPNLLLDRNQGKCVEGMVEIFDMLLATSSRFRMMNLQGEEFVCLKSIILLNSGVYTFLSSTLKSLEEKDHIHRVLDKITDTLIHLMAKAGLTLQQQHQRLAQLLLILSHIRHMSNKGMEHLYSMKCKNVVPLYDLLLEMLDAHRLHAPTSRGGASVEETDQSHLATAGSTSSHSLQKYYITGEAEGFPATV
zebrafish Estrogen Receptor (ER1), esr1 (gene 259252), sequence (P57717 whole entry, looked up, the tested form may be a part): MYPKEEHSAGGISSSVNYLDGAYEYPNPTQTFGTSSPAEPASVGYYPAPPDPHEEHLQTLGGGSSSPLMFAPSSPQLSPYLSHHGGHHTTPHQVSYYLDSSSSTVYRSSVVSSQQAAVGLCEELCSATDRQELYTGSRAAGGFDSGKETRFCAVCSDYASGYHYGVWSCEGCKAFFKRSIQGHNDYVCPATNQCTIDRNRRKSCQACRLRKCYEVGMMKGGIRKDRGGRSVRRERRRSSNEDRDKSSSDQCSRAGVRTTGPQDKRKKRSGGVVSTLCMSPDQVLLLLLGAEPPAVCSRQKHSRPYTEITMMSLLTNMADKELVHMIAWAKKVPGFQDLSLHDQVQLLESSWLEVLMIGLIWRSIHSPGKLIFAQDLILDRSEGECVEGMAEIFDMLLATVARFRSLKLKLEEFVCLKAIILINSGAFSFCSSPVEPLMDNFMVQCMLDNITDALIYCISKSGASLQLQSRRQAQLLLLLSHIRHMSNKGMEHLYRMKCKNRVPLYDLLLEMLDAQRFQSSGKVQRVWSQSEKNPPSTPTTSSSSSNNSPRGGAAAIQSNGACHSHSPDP
mouse Peroxisome Proliferator-activated Receptor gamma (PPARg), Pparg (gene 19016), sequence (P37238 whole entry, looked up, the tested form may be a part): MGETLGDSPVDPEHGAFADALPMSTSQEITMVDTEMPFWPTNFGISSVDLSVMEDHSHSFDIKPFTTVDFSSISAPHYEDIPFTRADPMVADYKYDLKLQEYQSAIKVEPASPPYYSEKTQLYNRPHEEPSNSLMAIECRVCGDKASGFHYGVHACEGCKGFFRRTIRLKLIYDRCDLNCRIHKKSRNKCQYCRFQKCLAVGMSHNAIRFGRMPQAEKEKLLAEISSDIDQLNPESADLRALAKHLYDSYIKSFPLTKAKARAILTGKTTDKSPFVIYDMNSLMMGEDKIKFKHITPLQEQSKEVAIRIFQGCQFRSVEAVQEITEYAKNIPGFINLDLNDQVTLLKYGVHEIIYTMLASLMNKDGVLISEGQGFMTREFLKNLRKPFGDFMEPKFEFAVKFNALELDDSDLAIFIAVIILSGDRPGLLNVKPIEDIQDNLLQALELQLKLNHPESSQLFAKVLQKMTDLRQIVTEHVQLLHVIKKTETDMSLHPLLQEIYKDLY
chicken Estrogen Receptor (ERa), ESR1 (gene 396099), sequence (P06212 whole entry, looked up, the tested form may be a part): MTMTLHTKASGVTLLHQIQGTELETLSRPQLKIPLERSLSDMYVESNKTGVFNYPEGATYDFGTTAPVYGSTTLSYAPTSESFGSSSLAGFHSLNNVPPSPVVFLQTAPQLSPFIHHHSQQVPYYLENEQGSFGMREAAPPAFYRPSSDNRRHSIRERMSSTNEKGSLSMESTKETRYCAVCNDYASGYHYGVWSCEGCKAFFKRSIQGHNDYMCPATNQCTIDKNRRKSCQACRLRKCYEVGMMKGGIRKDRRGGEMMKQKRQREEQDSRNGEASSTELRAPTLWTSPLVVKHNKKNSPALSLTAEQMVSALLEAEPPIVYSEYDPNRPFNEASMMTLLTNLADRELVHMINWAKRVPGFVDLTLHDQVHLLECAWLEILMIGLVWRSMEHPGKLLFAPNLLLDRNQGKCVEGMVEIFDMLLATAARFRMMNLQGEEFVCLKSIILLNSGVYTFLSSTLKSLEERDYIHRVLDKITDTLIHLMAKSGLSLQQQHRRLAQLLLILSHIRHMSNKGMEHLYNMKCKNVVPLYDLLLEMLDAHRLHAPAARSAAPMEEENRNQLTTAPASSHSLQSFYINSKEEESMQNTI
zebrafish Thyroid Hormone Receptor alpha (TRa), thraa (gene 30670), sequence (Q98867 whole entry, looked up, the tested form may be a part): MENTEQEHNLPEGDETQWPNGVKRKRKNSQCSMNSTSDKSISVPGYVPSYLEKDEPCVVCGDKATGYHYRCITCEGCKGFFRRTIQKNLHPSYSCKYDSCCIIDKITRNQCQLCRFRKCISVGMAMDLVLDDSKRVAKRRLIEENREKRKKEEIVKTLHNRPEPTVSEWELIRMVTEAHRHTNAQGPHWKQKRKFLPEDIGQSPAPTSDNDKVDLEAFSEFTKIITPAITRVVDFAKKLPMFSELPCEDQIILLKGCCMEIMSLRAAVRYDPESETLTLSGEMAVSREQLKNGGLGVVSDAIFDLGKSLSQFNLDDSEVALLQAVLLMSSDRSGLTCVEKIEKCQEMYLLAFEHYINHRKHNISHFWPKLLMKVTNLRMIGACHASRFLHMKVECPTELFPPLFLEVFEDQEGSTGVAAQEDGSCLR
zebrafish Thyroid Hormone Receptor beta (TRb), thrb (gene 30607), sequence (Q9PVE4 whole entry, looked up, the tested form may be a part): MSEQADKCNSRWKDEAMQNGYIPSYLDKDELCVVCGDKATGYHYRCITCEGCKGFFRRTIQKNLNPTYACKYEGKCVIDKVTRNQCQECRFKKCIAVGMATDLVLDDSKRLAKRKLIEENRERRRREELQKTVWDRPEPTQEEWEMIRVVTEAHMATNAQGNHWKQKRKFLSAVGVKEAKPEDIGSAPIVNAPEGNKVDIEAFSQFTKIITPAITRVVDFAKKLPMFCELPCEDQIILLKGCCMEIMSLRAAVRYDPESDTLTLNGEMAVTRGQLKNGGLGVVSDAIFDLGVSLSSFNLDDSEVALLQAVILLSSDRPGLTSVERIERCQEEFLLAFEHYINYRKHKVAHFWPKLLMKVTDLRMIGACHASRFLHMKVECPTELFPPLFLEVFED
Peroxisome proliferator-activated receptor gamma (Homo sapiens), sequence (P37231 whole entry, looked up, the tested form may be a part): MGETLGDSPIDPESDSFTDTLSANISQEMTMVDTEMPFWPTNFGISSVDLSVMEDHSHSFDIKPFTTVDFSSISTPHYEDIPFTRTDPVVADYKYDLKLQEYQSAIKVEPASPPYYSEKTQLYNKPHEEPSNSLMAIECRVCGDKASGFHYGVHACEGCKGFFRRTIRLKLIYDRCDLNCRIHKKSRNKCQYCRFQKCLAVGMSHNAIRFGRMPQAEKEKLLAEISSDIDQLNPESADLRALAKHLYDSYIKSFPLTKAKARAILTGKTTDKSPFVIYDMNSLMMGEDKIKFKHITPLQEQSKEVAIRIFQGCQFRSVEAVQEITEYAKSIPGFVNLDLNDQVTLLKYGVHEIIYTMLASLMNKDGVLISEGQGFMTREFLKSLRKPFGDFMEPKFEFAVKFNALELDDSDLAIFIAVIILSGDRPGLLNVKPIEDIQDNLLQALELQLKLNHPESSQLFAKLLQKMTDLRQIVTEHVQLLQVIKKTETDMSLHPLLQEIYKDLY
GAL4 Transcription Factor (Internal Marker), GAL4 (gene 855828), sequence (P04386 whole entry, looked up, the tested form may be a part): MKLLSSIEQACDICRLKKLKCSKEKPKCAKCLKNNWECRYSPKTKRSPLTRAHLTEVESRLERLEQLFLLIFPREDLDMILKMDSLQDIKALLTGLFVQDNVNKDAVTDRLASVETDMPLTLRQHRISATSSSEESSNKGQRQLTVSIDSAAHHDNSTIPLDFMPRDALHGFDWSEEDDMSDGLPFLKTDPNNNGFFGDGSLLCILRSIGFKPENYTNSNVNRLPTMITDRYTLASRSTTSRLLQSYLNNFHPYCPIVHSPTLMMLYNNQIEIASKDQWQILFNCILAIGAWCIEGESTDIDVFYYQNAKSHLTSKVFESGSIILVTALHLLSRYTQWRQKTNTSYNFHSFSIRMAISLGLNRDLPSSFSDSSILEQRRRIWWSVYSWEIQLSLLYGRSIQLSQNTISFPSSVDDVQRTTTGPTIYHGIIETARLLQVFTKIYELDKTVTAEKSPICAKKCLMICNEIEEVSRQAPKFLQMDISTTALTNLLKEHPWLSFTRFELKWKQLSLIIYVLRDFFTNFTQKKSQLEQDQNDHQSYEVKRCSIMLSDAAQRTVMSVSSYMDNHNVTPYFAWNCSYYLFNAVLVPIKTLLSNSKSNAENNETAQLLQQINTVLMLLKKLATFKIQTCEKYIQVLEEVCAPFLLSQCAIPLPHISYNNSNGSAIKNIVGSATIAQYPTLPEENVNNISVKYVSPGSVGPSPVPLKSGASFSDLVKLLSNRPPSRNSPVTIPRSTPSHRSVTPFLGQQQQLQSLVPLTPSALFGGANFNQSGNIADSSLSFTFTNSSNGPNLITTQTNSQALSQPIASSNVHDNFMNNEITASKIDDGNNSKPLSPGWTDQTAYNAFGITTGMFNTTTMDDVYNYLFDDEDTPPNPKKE

As to `CC(C)(c1ccc(O)cc1)c1ccc(O)cc1`, the AC50 in experiment [1] is 2530 nM (active); in experiment [2] it was 501 nM (active); in experiment [3] it was 2650 nM (active); in [4] it was 2.08 µM (active); in experiment [8], 12700 nM (active). The result in experiment [5], in [6], in experiment [7], in [9], in experiment [10] and in experiment [11] was inactive. For the same compound, in experiment [12], the compound was called inactive.
In the case of `C#C[C@]1(O)CC[C@H]2[C@@H]3CCC4=CC(=O)CC[C@@H]4[C@H]3CC[C@@]21CC`, the outcome in experiment [13], in experiment [14], in experiment [1], in experiment [2], in experiment [3] and in experiment [4] was inactive. In addition, the outcome in experiment [16], in experiment [5], in experiment [6], in [8], in [9] and in experiment [10] was inactive. In addition, the result in experiment [11] and in [12] was inactive. The concentration at half-maximal activity (AC50) in experiment [3] was 318 nM (active); in experiment [4] it was 0.651 µM (active); in experiment [15], 208 nM (active); in [17], 114 nM (active) and 35.2 nM (active).
Regarding `CN(C)C(=O)Nc1ccc(Cl)c(Cl)c1`, the compound was classed as inactive in experiment [1], in [3], in experiment [5], in experiment [6], in experiment [7] and in [8]. Also, the call in [9], in [10], in experiment [11] and in experiment [12] was inactive. Moreover, the half-maximal activity concentration (AC50) in [2] is 32.9 µM (active) and 10.6 µM (active); in experiment [3] it was 24900 nM (active); in experiment [4], 130 µM (active) and 65.2 µM (active); in experiment [17], 47.1 µM (active) and 48.1 µM (active); in experiment [5], 33800 nM (active); in [7] it was 100000 nM (active).
